From ChEMBL document CHEMBL2218924, “A broad activity screen in support of a chemogenomic map for kinase signalling research and drug discovery” (Biochem J, 2013)

Columns and labels:
[1] = molecular target: T1, Ephrin type-B receptor 1 (Homo sapiens) (UniProt P54762); details: at 10 µM
T1 sequence (whole entry): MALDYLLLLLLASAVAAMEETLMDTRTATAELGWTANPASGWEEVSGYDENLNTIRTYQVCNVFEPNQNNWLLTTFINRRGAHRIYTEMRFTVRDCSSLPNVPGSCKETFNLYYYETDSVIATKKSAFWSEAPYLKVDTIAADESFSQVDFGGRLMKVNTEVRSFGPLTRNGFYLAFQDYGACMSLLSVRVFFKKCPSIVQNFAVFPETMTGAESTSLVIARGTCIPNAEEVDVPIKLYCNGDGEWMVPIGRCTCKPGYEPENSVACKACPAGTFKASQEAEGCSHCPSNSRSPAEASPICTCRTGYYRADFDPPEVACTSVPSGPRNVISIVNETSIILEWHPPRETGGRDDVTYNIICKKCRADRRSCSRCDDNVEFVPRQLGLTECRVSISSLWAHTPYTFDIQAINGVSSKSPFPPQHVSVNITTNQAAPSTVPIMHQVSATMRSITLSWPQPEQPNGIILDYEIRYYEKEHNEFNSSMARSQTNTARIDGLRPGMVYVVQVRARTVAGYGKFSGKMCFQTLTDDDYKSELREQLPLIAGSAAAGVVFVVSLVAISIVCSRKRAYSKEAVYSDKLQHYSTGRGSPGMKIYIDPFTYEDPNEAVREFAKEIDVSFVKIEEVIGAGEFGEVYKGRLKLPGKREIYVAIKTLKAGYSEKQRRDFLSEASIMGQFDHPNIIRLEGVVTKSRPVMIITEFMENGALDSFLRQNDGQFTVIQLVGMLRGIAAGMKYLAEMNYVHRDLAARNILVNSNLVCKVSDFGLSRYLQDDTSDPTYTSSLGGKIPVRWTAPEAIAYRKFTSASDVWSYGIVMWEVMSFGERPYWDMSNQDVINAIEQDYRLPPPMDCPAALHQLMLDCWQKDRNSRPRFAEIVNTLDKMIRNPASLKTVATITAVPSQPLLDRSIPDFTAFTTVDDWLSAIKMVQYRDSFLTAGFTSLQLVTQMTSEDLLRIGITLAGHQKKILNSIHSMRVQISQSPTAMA

[2] = molecular target: T2, Ephrin type-B receptor 2 (Homo sapiens) (UniProt P29323); details: at 1 µM
T2 sequence (whole entry): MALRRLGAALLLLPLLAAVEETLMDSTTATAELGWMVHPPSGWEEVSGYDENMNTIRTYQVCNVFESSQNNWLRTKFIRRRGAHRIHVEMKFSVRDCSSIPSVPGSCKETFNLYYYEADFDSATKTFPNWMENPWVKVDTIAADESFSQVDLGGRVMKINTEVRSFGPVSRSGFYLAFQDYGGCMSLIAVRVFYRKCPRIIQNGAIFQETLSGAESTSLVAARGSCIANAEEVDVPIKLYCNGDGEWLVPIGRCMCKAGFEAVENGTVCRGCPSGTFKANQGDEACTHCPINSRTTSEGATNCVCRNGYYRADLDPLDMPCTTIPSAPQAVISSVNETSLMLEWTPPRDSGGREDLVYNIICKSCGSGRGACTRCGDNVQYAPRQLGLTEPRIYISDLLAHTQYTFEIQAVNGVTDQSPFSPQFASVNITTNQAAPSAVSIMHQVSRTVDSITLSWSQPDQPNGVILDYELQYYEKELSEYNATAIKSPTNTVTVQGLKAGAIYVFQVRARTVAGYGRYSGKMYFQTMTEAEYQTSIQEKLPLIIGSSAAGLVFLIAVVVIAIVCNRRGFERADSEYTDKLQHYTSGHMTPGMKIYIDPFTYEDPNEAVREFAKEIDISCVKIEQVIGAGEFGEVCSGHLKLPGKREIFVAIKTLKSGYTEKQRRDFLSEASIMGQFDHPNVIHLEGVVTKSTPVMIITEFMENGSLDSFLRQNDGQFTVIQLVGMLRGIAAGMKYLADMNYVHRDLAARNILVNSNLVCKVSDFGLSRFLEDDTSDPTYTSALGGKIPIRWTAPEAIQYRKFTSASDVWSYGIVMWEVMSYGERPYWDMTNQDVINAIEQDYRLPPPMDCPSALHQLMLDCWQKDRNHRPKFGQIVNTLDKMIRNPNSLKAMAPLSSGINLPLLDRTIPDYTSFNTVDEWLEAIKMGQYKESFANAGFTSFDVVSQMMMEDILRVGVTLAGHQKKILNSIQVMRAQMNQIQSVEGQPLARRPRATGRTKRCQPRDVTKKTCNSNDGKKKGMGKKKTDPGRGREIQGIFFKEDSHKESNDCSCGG

[3] = molecular target: T2, Ephrin type-B receptor 2 (Homo sapiens); details: at 10 µM
[4] = molecular target: T3, Ephrin type-B receptor 3 (Homo sapiens) (UniProt P54753); details: at 1 µM
T3 sequence (whole entry): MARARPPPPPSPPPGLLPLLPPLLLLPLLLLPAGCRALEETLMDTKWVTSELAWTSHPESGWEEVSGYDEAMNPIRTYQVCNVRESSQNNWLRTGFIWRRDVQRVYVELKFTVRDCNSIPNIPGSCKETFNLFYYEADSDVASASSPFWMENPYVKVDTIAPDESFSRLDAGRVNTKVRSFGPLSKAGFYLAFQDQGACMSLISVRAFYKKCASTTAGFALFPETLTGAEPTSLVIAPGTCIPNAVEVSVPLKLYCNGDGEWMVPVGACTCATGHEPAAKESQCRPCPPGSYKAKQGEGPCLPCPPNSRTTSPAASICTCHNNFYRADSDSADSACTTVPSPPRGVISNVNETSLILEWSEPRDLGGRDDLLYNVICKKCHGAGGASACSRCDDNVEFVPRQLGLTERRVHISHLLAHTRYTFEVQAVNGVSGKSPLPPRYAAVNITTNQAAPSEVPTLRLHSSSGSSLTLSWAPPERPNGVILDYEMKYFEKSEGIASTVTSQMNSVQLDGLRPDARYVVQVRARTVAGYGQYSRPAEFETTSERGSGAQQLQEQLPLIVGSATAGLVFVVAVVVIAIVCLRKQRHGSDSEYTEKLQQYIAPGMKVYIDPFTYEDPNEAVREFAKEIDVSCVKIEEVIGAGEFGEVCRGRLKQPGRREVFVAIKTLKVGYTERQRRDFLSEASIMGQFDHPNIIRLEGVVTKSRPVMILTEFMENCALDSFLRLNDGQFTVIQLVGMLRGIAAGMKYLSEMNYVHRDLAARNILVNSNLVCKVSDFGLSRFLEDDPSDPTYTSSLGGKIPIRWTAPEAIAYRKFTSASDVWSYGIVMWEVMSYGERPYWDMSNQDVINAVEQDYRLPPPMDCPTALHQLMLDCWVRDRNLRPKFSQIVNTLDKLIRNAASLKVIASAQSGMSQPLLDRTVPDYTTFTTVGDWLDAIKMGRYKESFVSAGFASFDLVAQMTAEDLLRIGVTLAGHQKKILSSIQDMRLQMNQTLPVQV

[5] = molecular target: T3, Ephrin type-B receptor 3 (Homo sapiens); details: at 10 µM
[6] = molecular target: T4, Ephrin type-B receptor 4 (Homo sapiens) (UniProt P54760); details: at 1 µM
T4 sequence (whole entry): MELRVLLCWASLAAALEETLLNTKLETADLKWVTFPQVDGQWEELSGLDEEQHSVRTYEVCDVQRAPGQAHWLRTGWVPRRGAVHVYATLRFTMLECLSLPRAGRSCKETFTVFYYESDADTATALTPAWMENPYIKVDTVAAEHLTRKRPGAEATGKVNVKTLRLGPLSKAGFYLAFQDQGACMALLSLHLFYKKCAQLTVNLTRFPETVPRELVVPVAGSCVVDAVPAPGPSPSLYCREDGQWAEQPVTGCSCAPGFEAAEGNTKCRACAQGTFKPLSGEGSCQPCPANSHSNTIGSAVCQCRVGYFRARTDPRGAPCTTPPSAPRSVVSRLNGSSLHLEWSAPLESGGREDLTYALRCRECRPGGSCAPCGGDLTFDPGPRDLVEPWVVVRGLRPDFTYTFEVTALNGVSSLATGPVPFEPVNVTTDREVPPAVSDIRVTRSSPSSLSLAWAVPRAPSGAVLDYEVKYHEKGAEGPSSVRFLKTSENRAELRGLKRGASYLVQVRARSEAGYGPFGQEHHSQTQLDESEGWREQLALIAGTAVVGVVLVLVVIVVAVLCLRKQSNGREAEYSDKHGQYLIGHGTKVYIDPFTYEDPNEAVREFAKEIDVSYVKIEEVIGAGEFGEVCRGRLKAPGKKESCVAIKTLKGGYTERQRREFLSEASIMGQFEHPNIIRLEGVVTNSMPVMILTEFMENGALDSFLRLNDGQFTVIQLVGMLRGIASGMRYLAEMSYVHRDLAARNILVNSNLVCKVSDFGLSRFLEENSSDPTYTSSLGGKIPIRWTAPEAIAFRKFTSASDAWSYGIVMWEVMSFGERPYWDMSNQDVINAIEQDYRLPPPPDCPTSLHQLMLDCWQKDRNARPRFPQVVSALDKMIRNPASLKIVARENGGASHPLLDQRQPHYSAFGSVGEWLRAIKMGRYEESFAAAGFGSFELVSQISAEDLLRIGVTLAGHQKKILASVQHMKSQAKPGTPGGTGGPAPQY

[7] = molecular target: T4, Ephrin type-B receptor 4 (Homo sapiens); details: at 10 µM
[8] = molecular target: Receptor tyrosine-protein kinase erbB-4 (Homo sapiens) (UniProt Q15303); details: at 1 µM
Receptor tyrosine-protein kinase erbB-4 (Homo sapiens), sequence (Q15303 whole entry): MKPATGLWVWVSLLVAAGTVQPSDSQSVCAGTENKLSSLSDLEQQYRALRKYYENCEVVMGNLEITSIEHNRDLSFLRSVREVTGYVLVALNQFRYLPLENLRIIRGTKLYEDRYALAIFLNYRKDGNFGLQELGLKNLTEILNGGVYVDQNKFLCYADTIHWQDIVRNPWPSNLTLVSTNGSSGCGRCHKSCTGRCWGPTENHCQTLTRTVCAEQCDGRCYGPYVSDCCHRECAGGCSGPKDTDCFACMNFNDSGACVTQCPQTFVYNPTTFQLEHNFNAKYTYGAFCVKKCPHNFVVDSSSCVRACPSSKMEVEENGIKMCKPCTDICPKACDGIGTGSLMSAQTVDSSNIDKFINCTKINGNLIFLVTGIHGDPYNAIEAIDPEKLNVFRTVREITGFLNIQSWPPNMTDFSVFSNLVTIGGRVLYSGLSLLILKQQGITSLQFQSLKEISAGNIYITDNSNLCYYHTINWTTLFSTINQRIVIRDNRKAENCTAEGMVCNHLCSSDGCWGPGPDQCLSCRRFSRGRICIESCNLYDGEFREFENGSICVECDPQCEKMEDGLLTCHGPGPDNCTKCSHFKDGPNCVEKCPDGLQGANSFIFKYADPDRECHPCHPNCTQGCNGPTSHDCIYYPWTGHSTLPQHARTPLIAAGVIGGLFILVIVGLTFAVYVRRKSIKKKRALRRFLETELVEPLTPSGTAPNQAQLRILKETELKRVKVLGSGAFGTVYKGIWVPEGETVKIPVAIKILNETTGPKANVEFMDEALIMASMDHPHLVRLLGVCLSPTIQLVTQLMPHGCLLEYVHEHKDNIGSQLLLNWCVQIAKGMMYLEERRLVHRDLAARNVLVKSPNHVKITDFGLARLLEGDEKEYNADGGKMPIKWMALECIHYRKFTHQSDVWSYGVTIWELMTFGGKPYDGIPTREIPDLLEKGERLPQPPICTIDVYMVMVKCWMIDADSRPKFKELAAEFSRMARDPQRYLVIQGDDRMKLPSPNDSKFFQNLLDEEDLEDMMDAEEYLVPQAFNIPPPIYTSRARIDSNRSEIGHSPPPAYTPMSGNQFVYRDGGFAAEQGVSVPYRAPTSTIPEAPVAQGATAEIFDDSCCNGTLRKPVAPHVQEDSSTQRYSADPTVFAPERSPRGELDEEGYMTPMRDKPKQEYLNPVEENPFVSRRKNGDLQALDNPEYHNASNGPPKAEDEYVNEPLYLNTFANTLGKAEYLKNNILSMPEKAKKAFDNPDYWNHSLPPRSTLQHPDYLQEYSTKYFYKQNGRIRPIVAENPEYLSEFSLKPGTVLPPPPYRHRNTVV

[9] = molecular target: Receptor tyrosine-protein kinase erbB-4 (Homo sapiens) (UniProt Q15303); details: at 10 µM
[10] = molecular target: Focal adhesion kinase 1 (Homo sapiens) (UniProt Q05397); details: at 1 µM
Focal adhesion kinase 1 (Homo sapiens), sequence (Q05397 2-1052 limits assumed): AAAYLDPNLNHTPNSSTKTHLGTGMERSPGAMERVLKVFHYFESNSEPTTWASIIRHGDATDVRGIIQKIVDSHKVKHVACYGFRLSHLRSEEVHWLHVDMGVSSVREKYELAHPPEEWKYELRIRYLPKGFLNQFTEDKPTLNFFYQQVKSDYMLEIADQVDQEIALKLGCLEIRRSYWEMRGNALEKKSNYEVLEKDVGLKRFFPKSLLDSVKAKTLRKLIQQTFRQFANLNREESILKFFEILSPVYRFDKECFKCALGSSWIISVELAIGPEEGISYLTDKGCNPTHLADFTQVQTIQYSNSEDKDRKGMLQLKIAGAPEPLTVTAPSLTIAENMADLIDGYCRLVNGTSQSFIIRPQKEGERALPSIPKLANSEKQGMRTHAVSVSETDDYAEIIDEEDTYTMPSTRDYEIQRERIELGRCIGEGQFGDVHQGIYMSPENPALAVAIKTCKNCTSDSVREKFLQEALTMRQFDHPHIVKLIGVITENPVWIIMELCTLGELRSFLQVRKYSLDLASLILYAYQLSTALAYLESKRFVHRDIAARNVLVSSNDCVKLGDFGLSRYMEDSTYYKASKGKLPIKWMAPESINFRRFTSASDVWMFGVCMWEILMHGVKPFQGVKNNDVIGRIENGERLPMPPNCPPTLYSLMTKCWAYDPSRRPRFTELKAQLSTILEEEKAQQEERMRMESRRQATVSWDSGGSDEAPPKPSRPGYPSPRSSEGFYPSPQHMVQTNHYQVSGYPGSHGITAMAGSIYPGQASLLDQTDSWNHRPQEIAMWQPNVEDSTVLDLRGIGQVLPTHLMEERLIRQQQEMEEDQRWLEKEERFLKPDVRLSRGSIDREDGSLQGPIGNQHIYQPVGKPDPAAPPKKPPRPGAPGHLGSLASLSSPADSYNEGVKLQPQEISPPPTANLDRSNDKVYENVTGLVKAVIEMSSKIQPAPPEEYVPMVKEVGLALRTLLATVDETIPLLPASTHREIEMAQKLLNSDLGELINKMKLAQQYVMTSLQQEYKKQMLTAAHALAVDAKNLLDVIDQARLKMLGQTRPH

## COc1cccc(-c2cc(=O)c3ccccc3o2)c1N
[1]
  residual activity: 100%
[2]
  residual activity: 118%
[3]
  residual activity: 132%
[4]
  residual activity: 107% (inactive)
[5]
  residual activity: 112%
[6]
  residual activity: 94%
[7]
  residual activity: 109%
[8]
  residual activity: 90%
[9]
  residual activity: 93%
[10]
  residual activity: 115%
